High-throughput results from PubChem.
Most compounds without a hit are left out; they make up all but 18% or so of the library.
TDP1 block = inhibitors of human tyrosyl-DNA phosphodiesterase TDP1; recombinant TDP1, AlphaScreen DNA substrate cleavage; AID 485290; Q9NUW8; Potency, µM (titrated, usually from 130 µM), inactives show top-dose activity change, negative = inhibition, usual class: inhibitors; hit rate 0.28% among 350,000; also: potency is read from the fitted curve at half-maximal effect; nearly all actives have a fitted effect of over 40% in size
Target sequence (Q9NUW8 whole entry, looked up): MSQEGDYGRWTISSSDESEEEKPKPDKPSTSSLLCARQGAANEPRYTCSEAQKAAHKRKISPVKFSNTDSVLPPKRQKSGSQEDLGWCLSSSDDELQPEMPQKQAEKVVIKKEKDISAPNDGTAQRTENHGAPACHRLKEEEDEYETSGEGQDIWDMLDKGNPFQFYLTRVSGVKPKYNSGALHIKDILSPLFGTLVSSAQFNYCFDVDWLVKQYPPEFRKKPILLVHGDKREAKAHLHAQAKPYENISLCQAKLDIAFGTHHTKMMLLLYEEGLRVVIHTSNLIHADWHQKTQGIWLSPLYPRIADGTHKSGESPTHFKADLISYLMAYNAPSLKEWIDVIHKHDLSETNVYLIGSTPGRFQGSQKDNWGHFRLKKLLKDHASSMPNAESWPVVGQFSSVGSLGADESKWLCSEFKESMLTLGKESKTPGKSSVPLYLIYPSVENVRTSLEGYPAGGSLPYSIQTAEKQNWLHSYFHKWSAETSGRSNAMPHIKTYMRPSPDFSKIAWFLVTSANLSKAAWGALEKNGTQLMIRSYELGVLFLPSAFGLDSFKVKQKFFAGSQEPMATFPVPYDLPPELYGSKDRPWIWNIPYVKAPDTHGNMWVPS
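Signal: AlphaScreen proximity between streptavidin donor and anti-FITC acceptor beads on intact substrate. Reaction: Tdp1 1 nM, substrate 15 nM final, 5 min RT after 15 min compound preincubation.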
DT40 TDP1 no CPT = qHTS for Inhibitors of human tyrosyl-DNA phosphodiesterase 1 (TDP1): qHTS in cells in absence of CPT; DT40 Tdp1-/- hTDP1 cells, no CPT, ATP luminescence, 48 h; Potency, µM (titrated, usually from 46.2 µM), for inactives: at the top dose activity change, negative = growth inhibition, usual class: inhibitors; hit rate 15% among 420,000; also: potency is read from the fitted curve at half-maximal effect; nearly all actives have a fitted effect of over 55% in size
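No-CPT arm: Tdp1-/-;hTDP1 DT40 cells (400/well) plus compounds, incubated ≥48 hr at 37 °C. Readout CellTiter-Glo luminescence.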
Six1-Eya2 inh = inhibitors of human Six1/Eya2 interaction | AlphaScreen GST-Six1/His-Eya2 binding, biochemical; active compounds read low | activity change, % (test concentration not listed) | hit rate 0.56% among 360,000 | AID 651725; in the data active = activity change below about -65%; inconclusive = mostly about -30% to -63%
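Compounds are tested against tagged Six1 and Eya2 proteins bridged by glutathione donor and nickel acceptor beads; after a one-hour incubation at 37 °C without light, AlphaScreen emission is recorded.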
CtBP-E1A inh = inhibitors of CtBP/E1A interaction | AlphaScreen GST-E1A/His-CtBP binding, 1536-well; active compounds read low | activity change, % (concentration not given with the values) | hit rate 0.49% among 340,000 | AID 651724; in the data active = activity change below about -65%; inconclusive = mostly about -30% to -63%
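Steps: dispense buffer (Tris pH 8.0, NaCl 300 mM, TCEP 1 mM, BSA, Tween 20); add 5X protein mix (GST-E1A, His-CtBP, 125 nM each); pin 23 nL compound; 2 h at 37 °C, dark; add 5X beads (50 ug/mL); 1 h; read.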
IL-1B inflam inh = inhibitors of inflammasome signaling (IL-1 beta secretion). AID 743279. THP-1 LPS/ATP IL-1B secretion, AlphaLISA, 16 h; active compounds read low. activity change, % at 57.5 µM. hit rate 4.7% among 360,000; in the data active = activity change below about -50%; inconclusive = mostly about -30% to -49%
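Secreted IL-1B measured by AlphaLISA bead assay after 16 h compound exposure of THP-1 cells; compounds (final up to 57.5 uM) added 1 h before LPS (250 ng/mL) and ATP (1.25 mM) stimulation; lower signal means less secretion.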
DT40 TDP1 CPT = DT40-hTDP1 cell growth loss with CPT | chicken DT40 Tdp1-/-;hTDP1 cells + 20 nM CPT, ATP luminescence, 48 h | Potency, µM (highest dose often 46.2 µM), inactives show at the highest dose activity change, negative = growth inhibition, hits mostly inhibitors | hit rate 12% among 420,000 | AID 686979; also: potency is read from the fitted curve at half-maximal effect; nearly all actives have a fitted effect of over 55% in size
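Chicken DT40 Tdp1-/- cells complemented with human TDP1, 400 cells/well, exposed to compounds plus 20 nM camptothecin for at least 48 h at 37 C; viability read as ATP content by CellTiter-Glo luminescence.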
Starred values were filed as active, the others as inactive; i = inactive; ? = inconclusive; . = no result shown; ! = a repeat was not active; [ ] = another dose, or the depositor's remark. Unless noted, calls follow the shape of the dose curve; as a rule, active = well fitted curve in the direction sought with a large enough effect; inconclusive = small, poorly fitted or top-dose-only effect, or another doubt; inactive = no such curve, though single readings can be large; an effect the other way counts as inactive or inconclusive. % is scaled to controls: 0 for no effect and ±100 for the full control effect.

SMILES	TDP1 block	DT40 TDP1 no CPT	Six1-Eya2 inh	CtBP-E1A inh	IL-1B inflam inh	DT40 TDP1 CPT
CC(Oc1ccc(F)cc1)C(=O)N(Cc1ccccc1)c1c(N)n(Cc2ccccc2)c(=O)[nH]c1=O (centres undefined)	1%	2%	4	8	14	3%
COc1cc(S(=O)(=O)Nc2cccnc2)ccc1F	4%	-7%	18	-2	6	-3%
CCCCNC(=O)CCc1c(C)nc2nc(-c3cc(OC)cc(OC)c3)nn2c1C	0%	?	0	0	-8	-19%
CC1CCc2sc(C(=O)NNC(=S)NC3CC3)cc2C1 (centres undefined)	2%	2%	0	5	-1	-25%
O=C1NC(Cc2ccccc2)C(=O)Nc2ccc(Br)cc21 (centres undefined)	.	?	3	.	-4	-26%
CCC(NC(=O)CCc1nnc(-c2cc(C)on2)o1)C12CC3CC(CC(C3)C1)C2 (centres undefined)	6%	16µM*	0	-3	25	21µM*
CCCCOc1ccc(CNC(=O)Cc2ccc(NC(=O)N3CCSc4ncccc43)cc2)cc1	0%	?	.	.	.	?
CCN(c1cccc(C)c1)S(=O)(=O)c1cnc[nH]1	2%	-12%	4	4	5	-7%
CCCOc1ccc(NC(=O)CNC(=O)c2cc(OC)cc(OC)c2)cc1OCCC	.	-25%	-5	.	7	4%
Cc1ccc(O)c(N=NC2=C(O)CC(C)(C)CC2=O)c1	-2%	8.2µM*	-90*	-4	46	15µM*
CCN(CC)S(=O)(=O)c1ccc2c(c1)N(CC(=O)N1CCN(c3cccc(C)c3C)CC1)C(=O)CO2	5%	15µM*	.	.	.	18µM*
CCOC(=O)C1(C)CCCCCN1C(=O)c1snnc1C (centres undefined)	.	3%	12	8	35	4%
COC(=O)C1C(O)=CC(=O)CC1C (centres undefined)	3%	-2%	-1	-5	4	-2%
COc1cccc(NC(=O)CSc2nc3ccccc3c(=O)n2Cc2cccs2)c1	3%	?	-3	-6	0	21µM*
Cc1ccc(-c2nn(-c3ccccc3)cc2NC(=O)c2ccccc2)cc1	-3%	21µM*	3	11	?	21µM*
CC(C)(C)C(=O)c1c(N)[nH]c(C(=O)c2ccccc2)c1-c1ccc(Br)cc1	.	23µM*	-2	-9	7	21µM*
COc1ccc(N2CCN(C(=O)CN3CCN(C(c4ccccc4)c4ccccc4)CC3)CC2)cc1	8%	23µM*	?	?	-15	?
Cc1ccc2nc(-c3ccc(C#N)cc3)c(Cc3cccc(Cl)c3)n2c1	.	18µM*	3	6	0	18µM*
CCOc1cccc(C2c3c(oc4ccc(F)cc4c3=O)C(=O)N2CCOC)c1 (centres undefined)	-1%	-4%	.	.	.	5%
Cc1ccc(Nc2cc(C)nn2-c2nc(C)cc(C)n2)cc1	0%	5.8µM*	-29	-29	-28	5.8µM*
CN(C(=O)c1ccc(NC(=O)Cc2ccc(NC(=O)C3CCN(C(=O)c4ccccc4)CC3)cc2)cc1)C1CCCC1	.	?	10	3	4	?
Cc1ccc(NC(=O)c2c(C)nc3sc(C(=O)Nc4ccc(F)cc4)c(N)c3c2-c2ccc(Cl)cc2)c(C)c1	6%	-12%	.	.	.	-9%
COc1cc(/C=C(/C#N)C(=O)NCCc2c[nH]c3ccccc23)ccc1OCc1ccccc1F	2%	?	4	-1	10	12µM*
COc1cc2ncc3c(-c4ccccc4)nn(-c4ccc(C)cc4)c3c2cc1OC	6%	16µM*	.	.	.	16µM*
Cc1ccc(NC(=O)C(NS(=O)(=O)c2ccc3c(c2)CCC(=O)N3)c2ccccc2)cc1C (centres undefined)	9%	13µM*	.	.	.	?
SMILES	TDP1 block	DT40 TDP1 no CPT	Six1-Eya2 inh	CtBP-E1A inh	IL-1B inflam inh	DT40 TDP1 CPT
O=C(c1ccccc1)c1ccc(Sc2ccc([N+](=O)[O-])cc2)cc1	-4%	?	-7	-20	-16	?
C=CCSCC=C	12%[56.1 µM]	-12%	.	.	.	9%
Cc1ccc(-n2[nH]c(C)c(C=NC34CN5CN(CN(C5)C3)C4)c2=O)cc1C	-2%	21µM*	1	-16	-3	9.2µM*
O=C(C[n+]1cccc2ccccc21)c1ccc(F)cc1	.	-24%	.	.	.	-9%
COc1ccccc1NC(=O)COC(=O)Cc1c[nH]c2ccccc12	8%	3%	1	3	29	-26%
Cc1nnc(SCC(=O)N(C)C2CCS(=O)(=O)C2)n1Cc1ccccc1 (centres undefined)	2%	1%	2	4	17	3%
COc1ccc(C(=O)CCC(=O)N2CCN(c3ccccc3)CC2)cc1	.	?	-3	1	-15	16µM*
Nc1ncnc2c1ncn2[C@@H]1O[C@H](C(=O)N2CCCN(Cc3cccs3)CC2)[C@@H](O)[C@H]1O	.	-4%	5	0	-17	1%
COc1cc(/C=C2\SC(=S)N(CC(=O)NC(C)(C)C)C2=O)cc(OC)c1OC	8%	-28%	-8	-3	-11	?
Cc1ccc(SC[C@H](c2ccccc2)N2CCN(C)CCC2=O)cc1	1%	?	-1	-2	-3	-16%
Cc1cc(C)c(C)c(S(=O)(=O)N2CCN(C(=S)NCC3CCCO3)CC2)c1C (centres undefined)	11%	?	1	-13	1	-16%
COc1ccc(OC)c(CNC(=O)c2cc3c(-c4ccc(OC)c(OC)c4)nn(C)c3s2)c1	5%	8.2µM*	.	.	.	?
Cc1ccc(Sc2ccc(CN3CCCC3)cc2[N+](=O)[O-])cc1	5%	5.8µM*	?	-28	0	6.5µM*
O=C(Cc1ccc(Cl)cc1Cl)Nc1ccncc1	4%	?	1	-1	-3	12µM*
Cc1ccc2c(c1)S/C(=C/c1ccc[n+](C)c1)N2CCO	5%	2.6µM*	-2	-8	?	3.3µM*
CCCCCn1c(=O)[nH]c2cc(C(=O)N3CCN(c4ccc(OC)cc4)CC3)ccc2c1=O	9%	18µM*	.	.	.	9.2µM*
O=C(Nc1ccccc1Br)C1CCCN(S(=O)(=O)c2cccc3nsnc23)C1 (centres undefined)	0%	?	.	.	.	?
